Records with an inconclusive call do not appear. Values without a mark were called inactive. Calls of active or inactive are those of the source. Unless noted, the call rests on the fitted dose curve; in most records, active means well fitted curve in the direction sought with a large enough effect; inconclusive means small, poorly fitted or top-dose-only effect, or another doubt; inactive means no such curve, though single readings can be large; an effect the other way counts as inactive or inconclusive.

Sequence of Luciferin 4-monooxygenase (Photinus pyralis) (P08659 whole entry, looked up): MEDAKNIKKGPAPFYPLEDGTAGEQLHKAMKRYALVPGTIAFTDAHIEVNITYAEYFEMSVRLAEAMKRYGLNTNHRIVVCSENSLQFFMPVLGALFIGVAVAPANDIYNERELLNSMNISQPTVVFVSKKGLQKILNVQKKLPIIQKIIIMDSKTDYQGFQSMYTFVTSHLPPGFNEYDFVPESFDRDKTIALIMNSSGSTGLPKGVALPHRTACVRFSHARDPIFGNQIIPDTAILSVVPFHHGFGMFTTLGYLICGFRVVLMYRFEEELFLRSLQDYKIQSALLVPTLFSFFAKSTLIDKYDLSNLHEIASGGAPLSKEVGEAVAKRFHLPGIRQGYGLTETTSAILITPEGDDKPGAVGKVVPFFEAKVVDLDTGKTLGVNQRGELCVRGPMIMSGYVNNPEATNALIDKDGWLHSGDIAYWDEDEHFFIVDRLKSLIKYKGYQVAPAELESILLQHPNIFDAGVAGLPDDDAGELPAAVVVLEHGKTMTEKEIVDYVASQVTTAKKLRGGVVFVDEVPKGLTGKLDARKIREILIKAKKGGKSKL

One assay deals with Luciferin 4-monooxygenase (Photinus pyralis) (UniProt P08659). The experiment in a line: Biochemical firefly luciferase enzyme assay for NPC (AID 624030).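 Further: purified P. pyralis luciferase at 10 nM with luciferin and ATP substrate; 0% = DMSO and -100% = full luciferase inhibition by PTC124 control; nearly all actives have a fitted effect of over 70% in size.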 The note with it: purified P. pyralis luciferase, luminescence, 5 min; series mostly up to 58.6 µM; activity change, negative = inhibition: at the top concentration. In a few lines:
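Counter-screen for direct inhibition of the luciferase enzyme by approved-drug library compounds, run at 10 nM enzyme in 50 mM Tris acetate (final). Luminescence was read within 5 min of enzyme-buffer addition and normalized to PTC124 versus DMSO (0%).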
For `O=C1CN=C(c2ccccc2)c2cc([N+](=O)[O-])ccc2N1`, the “activity change, negative = inhibition” value is 4.91%.

`O=c1[nH]oc2c1CCNC2`: the “activity change, negative = inhibition” value is 1.06%.

Consider `CN1C(=O)CCS(=O)(=O)C1c1ccc(Cl)cc1` (configuration not stated), for which the Potency result was “inactive”.

For the compound `C[C@]12CCC(=O)C=C1CC[C@@H]1[C@@H]2CC[C@]2(C)C(=O)CC[C@@H]12`, the “activity change, negative = inhibition” value was 1.55%.

As for `CC(C)(C)NCC(O)c1cc(Cl)c(N)c(C(F)(F)F)c1` (configuration not stated), the “activity change, negative = inhibition” value was 0.553%.

`NC(=O)c1cc([N+](=O)[O-])cc([N+](=O)[O-])c1`: the “activity change, negative = inhibition” value was -12.7%.

Take `Clc1ccc(C(c2ccc(Cl)cc2)C(Cl)(Cl)Cl)cc1`: the “activity change, negative = inhibition” value is -2.64%.

As to `COc1cc(OC)c(OC)cc1C=O`, the “activity change, negative = inhibition” value was 0.43% [at 123 µM].

Turning to `COc1ccc2c(c1)C13CCCC[C@@H]1C(C2)N(C)CC3` (some centres not stated), the “activity change, negative = inhibition” value is 10.3%.

`CN1C(=O)CC(=O)N(c2ccccc2)c2cc(Cl)ccc21`: the “activity change, negative = inhibition” value was 4.47%.

System in another assay: not listed separately
Description: S16 Schwann cell viability assay (CellTiter-Glo assay) (AID 624031).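 Further: cellular ATP luminescence as a viability measure; plate controls were DMSO-treated cells for no effect and cell-free wells for full effect; nearly all actives have a fitted effect of over 70% in size.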 The note with it: S16 rat Schwann cells viability, 24 h; series mostly up to 57.5 µM; activity change, negative = cytotoxicity: at the top concentration. In a few lines:
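Native S16 Schwann cells (rat), serum-containing medium, overnight attachment then 24 h drug exposure at 37 °C/5% CO2. CellTiter-Glo ATP signal; normalized to cell-free and vehicle wells.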
Turning to `O=C1OC(c2ccc(O)c(S(=O)(=O)O)c2)(c2ccc(O)c(S(=O)(=O)O)c2)c2c(Br)c(Br)c(Br)c(Br)c21`, the “activity change, negative = cytotoxicity” value was 8.63%.

As for `C[C@]12CC[C@@H]3c4ccc(OC(=O)N(CCCl)CCCl)cc4CC[C@H]3[C@@H]1CC[C@@H]2O`, the “activity change, negative = cytotoxicity” value is 2.91%.

In the case of `O=C1CN=C(c2ccccc2)c2cc([N+](=O)[O-])ccc2N1`, the “activity change, negative = cytotoxicity” value was 3.61%.

In the case of `O=c1[nH]oc2c1CCNC2`, the “activity change, negative = cytotoxicity” value is 10.3%.

On to `CN1C(=O)CCS(=O)(=O)C1c1ccc(Cl)cc1` (configuration not stated), for which the “activity change, negative = cytotoxicity” value is -14.7%.

`C[C@]12CCC(=O)C=C1CC[C@@H]1[C@@H]2CC[C@]2(C)C(=O)CC[C@@H]12`: the “activity change, negative = cytotoxicity” value is -16%.

For the compound `c1ccc2c(c1)sc1ccccc12`, the “activity change, negative = cytotoxicity” value is 9.47%.

Consider `CCOC(=O)CC(SP(=S)(OC)OC)C(=O)OCC` (configuration not stated), for which the “activity change, negative = cytotoxicity” value is 0.74%.

On to `O=C(O)CCCc1ccc(N(CCCl)CCCl)cc1`, for which the “activity change, negative = cytotoxicity” value is -1.34%.

`O=C(N/N=C/c1ccc([N+](=O)[O-])o1)c1cc([N+](=O)[O-])cc([N+](=O)[O-])c1O`: the “activity change, negative = cytotoxicity” value was -1.19%.

Take `CCCC(C)(COC(N)=O)COC(N)=O`: the “activity change, negative = cytotoxicity” value was 5.33%.

In the case of `CC(C)(C)NCC(O)c1cc(Cl)c(N)c(C(F)(F)F)c1` (configuration not stated), the “activity change, negative = cytotoxicity” value was -16.4%.

`NC(=O)c1cc([N+](=O)[O-])cc([N+](=O)[O-])c1`: the “activity change, negative = cytotoxicity” value was -19.3%.

For the compound `Cc1nnc2n1-c1ccc(Cl)cc1C(c1ccccc1Cl)=NC2`, the “activity change, negative = cytotoxicity” value was -16%.

For `CC(C)=CC1C(C(=O)OCN2C(=O)C3=C(CCCC3)C2=O)C1(C)C` (configuration not stated), the “activity change, negative = cytotoxicity” value is -21.5%.

For the compound `NC(=O)CS(=O)C(c1ccccc1)c1ccccc1` (configuration not stated), the “activity change, negative = cytotoxicity” value is 2.28%.

As to `Clc1ccc(C(c2ccc(Cl)cc2)C(Cl)(Cl)Cl)cc1`, the “activity change, negative = cytotoxicity” value is 1.11%.

For the compound `COc1ccc2c(c1)C13CCCC[C@@H]1C(C2)N(C)CC3` (some centres not stated), the “activity change, negative = cytotoxicity” value is 3.9%.

As for `COC(=O)C(c1ccccc1)C1CCCCN1` (configuration not stated), the “activity change, negative = cytotoxicity” value is 11%.

On to `CN1C(=O)CC(=O)N(c2ccccc2)c2cc(Cl)ccc21`, for which the “activity change, negative = cytotoxicity” value was -1.75%.

For `COc1cccc([C@@]2(O)CCCC[C@@H]2CN(C)C)c1`, the “activity change, negative = cytotoxicity” value was 8.81%.

System in a further assay: not listed separately
Description: S16 Schwann cell PMP22 intronic element firefly luciferase assay (AID 624032). Further: nearly all actives have a fitted effect of over 30% in size. Further: potency means the concentration at half of the fitted maximal effect.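 On activity change, negative = inhibition: plate controls were DMSO for no effect and PTC124 positive control mean for full effect.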 The note with it: S16 rat Schwann cells, PMP22 element FLuc, 24 h; series mostly up to 57.5 µM; activity change, negative = inhibition: at the top concentration. In a few lines:
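Rat S16 Schwann cells stably carrying a PMP22 intronic element-driven Fluc reporter were seeded overnight, then exposed to compounds for 24 h at 37 °C. Luminescence was normalized to PTC124 (positive control) and DMSO (0% activity).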
As for `O=C1OC(c2ccc(O)c(S(=O)(=O)O)c2)(c2ccc(O)c(S(=O)(=O)O)c2)c2c(Br)c(Br)c(Br)c(Br)c21`, the “activity change, negative = inhibition” value is 7.17%.

As to `C[C@]12CC[C@@H]3c4ccc(OC(=O)N(CCCl)CCCl)cc4CC[C@H]3[C@@H]1CC[C@@H]2O`, the “activity change, negative = inhibition” value was -5.63%.

With `O=C1CN=C(c2ccccc2)c2cc([N+](=O)[O-])ccc2N1`, the “activity change, negative = inhibition” value is -17.9%.

Consider `O=c1[nH]oc2c1CCNC2`, for which the “activity change, negative = inhibition” value is 12.9%.

Regarding `CN1C(=O)CCS(=O)(=O)C1c1ccc(Cl)cc1` (configuration not stated), the “activity change, negative = inhibition” value was -5.84%.

For the compound `C[C@]12CCC(=O)C=C1CC[C@@H]1[C@@H]2CC[C@]2(C)C(=O)CC[C@@H]12`, the “activity change, negative = inhibition” value was -2.73%.

As for `c1ccc2c(c1)sc1ccccc12`, the “activity change, negative = inhibition” value is -11.9%.

Regarding `CCOC(=O)CC(SP(=S)(OC)OC)C(=O)OCC` (configuration not stated), the “activity change, negative = inhibition” value is -23.6%.

Regarding `O=C(N/N=C/c1ccc([N+](=O)[O-])o1)c1cc([N+](=O)[O-])cc([N+](=O)[O-])c1O`, the “activity change, negative = inhibition” value was 11.1%.

As to `CCCC(C)(COC(N)=O)COC(N)=O`, the “activity change, negative = inhibition” value is -4.44%.

As for `CC(C)(C)NCC(O)c1cc(Cl)c(N)c(C(F)(F)F)c1` (configuration not stated), the “activity change, negative = inhibition” value is -15.4%.

Regarding `Cc1nnc2n1-c1ccc(Cl)cc1C(c1ccccc1Cl)=NC2`, the “activity change, negative = inhibition” value was -18.5%.

As for `NC(=O)CS(=O)C(c1ccccc1)c1ccccc1` (configuration not stated), the “activity change, negative = inhibition” value was 7.7%.

Take `Clc1ccc(C(c2ccc(Cl)cc2)C(Cl)(Cl)Cl)cc1`: the Potency was 10.2 µM (active).

Consider `COc1ccc2c(c1)C13CCCC[C@@H]1C(C2)N(C)CC3` (some centres not stated), for which the “activity change, negative = inhibition” value was 1.47%.

With `COC(=O)C(c1ccccc1)C1CCCCN1` (configuration not stated), the “activity change, negative = inhibition” value is 6.51%.

In the case of `CN1C(=O)CC(=O)N(c2ccccc2)c2cc(Cl)ccc21`, the “activity change, negative = inhibition” value was -12.5%.

`COc1cccc([C@@]2(O)CCCC[C@@H]2CN(C)C)c1`: the “activity change, negative = inhibition” value is 3.74%.

System in a further assay: not listed separately
The experiment in a line: S16 Schwann cell PMP22 intronic element beta-lactamase assay (AID 624044; calls by dose curve;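 further: 0% = DMSO and -100% = potassium clavulanate positive control; nearly all actives have a fitted effect of over 15% in size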). As to conditions: S16 rat Schwann cells, PMP22 element beta-lactamase FRET, 24 h; series mostly up to 38.3 µM; ratio activity, negative = inhibition: at the top concentration. The method in brief: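 Rat S16 Schwann cells with beta-Lac driven by a PMP22 intronic element, compound-treated 24 h at 37 °C. LiveBLAzer FRET B/G read: 460 nm normalized to potassium clavulanate vs DMSO; 535 nm FRET as viability; concentration-effect curves classified.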
`O=C1OC(c2ccc(O)c(S(=O)(=O)O)c2)(c2ccc(O)c(S(=O)(=O)O)c2)c2c(Br)c(Br)c(Br)c(Br)c21`: the “ratio activity, negative = inhibition” value is 6.43%.

With `C[C@]12CC[C@@H]3c4ccc(OC(=O)N(CCCl)CCCl)cc4CC[C@H]3[C@@H]1CC[C@@H]2O`, the “ratio activity, negative = inhibition” value is 5.77%.

For the compound `O=C1CN=C(c2ccccc2)c2cc([N+](=O)[O-])ccc2N1`, the “ratio activity, negative = inhibition” value was -4.49%.

`C[C@]12CCC(=O)C=C1CC[C@@H]1[C@@H]2CC[C@]2(C)C(=O)CC[C@@H]12`: the “ratio activity, negative = inhibition” value was -1.27%.

Consider `O=C(N/N=C/c1ccc([N+](=O)[O-])o1)c1cc([N+](=O)[O-])cc([N+](=O)[O-])c1O`, for which the “ratio activity, negative = inhibition” value was 9.12%.

Take `CCCC(C)(COC(N)=O)COC(N)=O`: the “ratio activity, negative = inhibition” value is -3.48%.

In the case of `NC(=O)c1cc([N+](=O)[O-])cc([N+](=O)[O-])c1`, the “ratio activity, negative = inhibition” value was 3.01%.

Regarding `Cc1nnc2n1-c1ccc(Cl)cc1C(c1ccccc1Cl)=NC2`, the “ratio activity, negative = inhibition” value is 1.14%.

With `CC(C)=CC1C(C(=O)OCN2C(=O)C3=C(CCCC3)C2=O)C1(C)C` (configuration not stated), the “ratio activity, negative = inhibition” value was 2.41%.

Turning to `Clc1ccc(C(c2ccc(Cl)cc2)C(Cl)(Cl)Cl)cc1`, the “ratio activity, negative = inhibition” value was -5.49%.

Regarding `COc1ccc2c(c1)C13CCCC[C@@H]1C(C2)N(C)CC3` (some centres not stated), the “ratio activity, negative = inhibition” value is -1.29%.

`COC(=O)C(c1ccccc1)C1CCCCN1` (configuration not stated): the “ratio activity, negative = inhibition” value is -0.461%.

As to `COc1cccc([C@@]2(O)CCCC[C@@H]2CN(C)C)c1`, the “ratio activity, negative = inhibition” value was 6.31%.

The values above are taken from PubChem BioAssay (NCATS).
